Experimental data: PubChem BioAssay (Tox21)
Inconclusive results are not listed. Activity calls are given as the source filed them. Unless noted, calls follow the shape of the dose curve; as a rule, active = well fitted curve in the direction sought with a large enough effect in the repeat runs; inconclusive = weak or mixed curves; inactive = no such curve, though single readings can be large; an effect the other way counts as inactive or inconclusive.

How the values were obtained:
[1] = qHTS assay to identify small molecule agonists of the hypoxia (HIF-1) signaling pathway - cell viability counter screen (AID 1224844; calls by dose curve; also: nearly all actives have a fitted effect of over 50% in size)
Method in brief: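 HRE-bla ME-180 cells in medium with 0.5% dialyzed FBS were preincubated 5 hrs at 37C, exposed to compounds for 17 hrs, then viability was read as CellTiter-Glo luminescence after 30 min at room temperature, in the reporter wells.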

[2] = qHTS assay to identify small molecule agonists of H2AX (AID 1224845; active = well fitted activation curve with a large enough effect in the signal ratio in the repeat runs, not every such curve was filed as active; the % refers to the signal ratio)
Method in brief: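 Phospho-H2AX Ser139 measured by HTRF (ex 320 nm; em 665 and 620 nm) after 24 hr antibody incubation. Compounds, 15 concentrations, 0.76% DMSO, were applied to CHO-K1 cells for 3hr at 37C before lysis.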

[3] = qHTS assay to identify small molecule agonists of the hypoxia (HIF-1) signaling pathway (AID 1224846; active = well fitted activation curve with a large enough effect in the signal ratio in the repeat runs, not every such curve was filed as active; the % refers to the signal ratio)
Method in brief: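 HRE-bla ME-180 cells (beta-lactamase reporter under hypoxia response element) were plated at 2,000 cells/well in medium with 0.5% dialyzed FBS, rested 5 hrs, then given compounds in DMSO for 17 hrs at 37C, 5% CO2. Reporter induction was read with CCF4-AM FRET substrate.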

[4] = qHTS assay to identify small molecule agonists of H2AX - cell viability counter screen (AID 1224847; calls by dose curve;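 also: wild-type CHO-K1 cells; top concentration of the series differs between compounds; nearly all actives have a fitted effect of over 30% in size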)
Method in brief: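 For this counter screen, overnight-attached CHO-K1 cells received test compounds (15 concentrations, 0.76% DMSO final); 3 hr later at 37C, CellTiter-Glo reagent was added and luminescence recorded after 30 min at room temperature.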

[5] = qHTS RealTime-Glo MT Cell Viability Assay in HEK293 cells - 32 hour (AID 1224868); also: nearly all actives have a fitted effect of over 50% in size; also: potency is read from the fitted curve at half-maximal effect
Method in brief: (§1)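 Viability tracked continuously by luminescence as live cells reduce a prosubstrate for NanoLuc; HEK293 cells preincubated 5 h, compound-treated at 37 C, and read at 0, 8, 16, 24, 32 and 40 h.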

[6] = A CellTox Green Cytotoxicity Assay to monitor cytotoxicity in HEK293 cells - 0 hour (AID 1224869); also: nearly all actives have a fitted effect of over 50% in size
Method in brief: (§2)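 HEK293 cells premixed with CellTox Green dye were seeded at 600 cells/well and left 5 h at 37 C/5% CO2 before pin transfer of 23 nL compound in DMSO. Fluorescence from dye bound to dead-cell DNA was read during 40 h treatment.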

[7] = qHTS RealTime-Glo MT Cell Viability Assay in HepG2 cells - 40 hour (AID 1224870); also: nearly all actives have a fitted effect of over 50% in size
Method in brief: (§3)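 Real-time viability: cells seeded at 600 per well together with NanoLuc and cell-permeant prosubstrate, compounds added after 5 h incubation. Luminescence tracked at 0, 8, 16, 24, 32 and 40 h of exposure.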

[8] = A CellTox Green Cytotoxicity Assay to monitor cytotoxicity in HEK293 cells - 40 hour (AID 1224871); also: nearly all actives have a fitted effect of over 45% in size
Method in brief: as §2

[9] = qHTS RealTime-Glo MT Cell Viability Assay in HEK293 cells - 16 hour (AID 1224872)
Method in brief: as §1

[10] = qHTS RealTime-Glo MT Cell Viability Assay in HepG2 cells - 8 hour (AID 1224873); also: nearly all actives have a fitted effect of over 55% in size
Method in brief: as §3

[11] = qHTS RealTime-Glo MT Cell Viability Assay in HEK293 cells - 40 hour (AID 1224874); details: RealTime-Glo luminescence; max response: hits give low values; also: nearly all actives have a fitted effect of over 50% in size; also: potency is read from the fitted curve at half-maximal effect
Method in brief: (§4)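 HEK293 cells mixed with RealTime-Glo reagents (NanoLuc plus cell-permeant prosubstrate) at 600 cells/well, preincubated 5 h at 37 C/5% CO2, then given 23 nL compound in DMSO. Nonlytic luminescence from viable cells was read at 0, 8, 16, 24, 32 and 40 h.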

[12] = A CellTox Green Cytotoxicity Assay to monitor cytotoxicity in HEK293 cells - 24 hour (AID 1224875); also: nearly all actives have a fitted effect of over 45% in size
Method in brief: as §2

[13] = A CellTox Green Cytotoxicity Assay to monitor cytotoxicity in HepG2 cells - 16 hour (AID 1224876); also: nearly all actives have a fitted effect of over 45% in size
Method in brief: (§5)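 HepG2 cells were seeded together with the CellTox Green dye at 600 cells/well, left 5 h at 37 C/5% CO2, then given compounds in DMSO. Fluorescence from dye bound to dead-cell DNA was read repeatedly over 40 h of treatment at 37 C.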

[14] = A CellTox Green Cytotoxicity Assay to monitor cytotoxicity in HepG2 cells - 24 hour (AID 1224878); also: nearly all actives have a fitted effect of over 45% in size
Method in brief: as §5

[15] = A CellTox Green Cytotoxicity Assay to monitor cytotoxicity in HepG2 cells - 40 hour (AID 1224879); also: nearly all actives have a fitted effect of over 40% in size
Method in brief: as §5

[16] = qHTS RealTime-Glo MT Cell Viability Assay in HEK293 cells - 0 hour (AID 1224880)
Method in brief: as §4

[17] = qHTS RealTime-Glo MT Cell Viability Assay in HepG2 cells - 24 hour (AID 1224867); also: nearly all actives have a fitted effect of over 50% in size
Method in brief: (§6)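 Viability was tracked continuously by NanoLuc luminescence from prosubstrate reduced by living HepG2 cells, at successive time points over 40 h of compound exposure. Cells with reagent were preincubated 5 h at 37 °C before compound addition.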

[18] = qHTS RealTime-Glo MT Cell Viability Assay in HepG2 cells - 32 hour (AID 1224877); also: nearly all actives have a fitted effect of over 55% in size
Method in brief: as §6

[19] = qHTS assay to identify small molecule antagonists of the estrogen related receptor (ERR) signaling pathway from Tox21 library (AID 1224848); also: nearly all actives have a fitted effect of over 50% in size; also: potency is read from the fitted curve at half-maximal effect
Method in brief: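 Reading was by luminescence 30 min after ONE-Glo addition. Before that, ERR cells at 2,000 per well had rested 6 h at 37 C/5% CO2 and then received pin-tooled compounds in DMSO for 18 h at 37 C.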

[20] = qHTS assay to identify small molecule agonists of the estrogen related receptor (ERR) signaling pathway from Tox21 library (AID 1224849; calls by dose curve; also: nearly all actives have a fitted effect of over 15% in size); details: ERR reporter cell line, ONE-Glo luciferase, 18 h; at 92.4 µM (top of the series) unless noted
Method in brief: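 ERR reporter cell line (NTP) seeded, rested 6 h at 37 C/5% CO2, then pinned with Tox21 compounds in DMSO. After 18 h at 37 C, ONE-Glo luciferase luminescence was read following 30 min at room temperature.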
% is scaled to controls: 0 for no effect and ±100 for the full control effect.

CCOc1ccc(N=Nc2ccc(/C=C/c3ccc(N=Nc4ccc(OCC)cc4)cc3S(=O)(=O)O)c(S(=O)(=O)O)c2)cc1
inactive: Potency [1] | Potency [2] | Potency [3] | Potency [4] | Potency [5] | Potency [6] | Potency [7] | Potency [8] | Potency [9] | Potency [10] | max response [11] -1.09% | Potency [12] | Potency [13] | Potency [14] | Potency [15] | Potency [16]

CN(C)c1ccc(CCO)cc1
active: Potency [5] 30.7 µM | Potency [11] 34.5 µM
inactive: Potency [1] | Potency [2] | Potency [3] | Potency [4] | Potency [6] | Potency [7] | Potency [10] | Potency [12] | Potency [13] | Potency [14] | Potency [15] | Potency [16]

CC1OC(=O)C(C)OC1=O (stereo not drawn)
inactive: Potency [1] | Potency [2] | Potency [3] | Potency [17] | Potency [5] | Potency [6] | Potency [7] | Potency [8] | Potency [9] | Potency [10] | max response [11] -4.59% | Potency [12] | Potency [13] | Potency [18] | Potency [15] | Potency [16]

Cc1cccc(C)c1NC(=O)CN(CC(=O)O)CC(=O)O
inactive: Potency [1] | Potency [2] | Potency [3] | Potency [4] | Potency [5] | Potency [7] | Potency [9] | Potency [10] | max response [11] 5.56% | Potency [12] | Potency [13] | Potency [18] | Potency [14] | Potency [15] | Potency [16]

COc1cc2nc(N(C)CCCNC(=O)C3CCCO3)nc(N)c2cc1OC (stereo not drawn)
active: Potency [19] 9.44 µM
inactive: Potency [1] | Potency [2] | Potency [3] | activity change, positive = activation [20] -34.3% [at 42.5 µM] | Potency [17] | Potency [6] | Potency [7] | Potency [10] | Potency [12] | Potency [13] | Potency [18] | Potency [14] | Potency [15] | Potency [16]

CCCCOC(=O)CCCCCCCC(=O)OCCCC
inactive: Potency [1] | Potency [2] | Potency [4] | Potency [19] | activity change, positive = activation [20] 2.99% | Potency [17] | Potency [5] | Potency [6] | Potency [7] | Potency [9] | max response [11] 2.76% | Potency [12] | Potency [13] | Potency [18] | Potency [15] | Potency [16]

Cc1c(N)cccc1[N+](=O)[O-]
inactive: Potency [1] | Potency [2] | Potency [4] | Potency [19] | activity change, positive = activation [20] -14.7% | Potency [17] | Potency [6] | Potency [7] | Potency [8] | Potency [9] | Potency [10] | max response [11] -13.1% | Potency [12] | Potency [13] | Potency [18] | Potency [15] | Potency [16]

CCCCCC[C@@H](O)C/C=C\CCCCCCCC(=O)OC
inactive: Potency [1] | Potency [2] | Potency [4] | Potency [19] | activity change, positive = activation [20] 3.83% | Potency [17] | Potency [5] | Potency [6] | Potency [7] | Potency [8] | Potency [9] | Potency [10] | max response [11] 0.122% | Potency [12] | Potency [13] | Potency [18] | Potency [14] | Potency [15] | Potency [16]
